Source: the supplement of paper PMC10105736

Tests used:
Experiment in all cases: MAPPIT interaction score (arbitrary units); higher = stronger binary interaction signal, active = hit call of the paper;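 active = MAPPIT score above the 99th percentile of random reference set scores in the same batch; inactive = at or below it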
128up = details: MAPPIT configuration: N-N; pair source set: DPIM
Protocol: (§1)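 MAPPIT in HEK293T cells: Drosophila bait and prey ORFs (from the FlyBi ORF collection) were co-transfected in quadruplicate, with two wells stimulated by erythropoietin. Interaction-dependent JAK-STAT activation was read out with a STAT-responsive firefly luciferase reporter. Positive calls use the 99th percentile of random reference set (RRS) scores within each batch […]. Batches Dvs01 and Dvs02 used the N-N configuration and Dvs04 the N-C configuration. Pairs come from FlyBi screens, CuraGen, DPiM, Finley Y2H, Lit-BM-16, Lit-BS-16 and RRS.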

ATPCL = details: MAPPIT configuration: N-N
Protocol: as §1

Cka = details: MAPPIT configuration: N-N; pair source set: Curagen_low_conf
Protocol: as §1

CycK = details: MAPPIT configuration: N-N; pair source set: Finley_Y2H
Protocol: as §1

Dsp1 = details: pair source set: RRS
Protocol: as §1

Fkbp12 = details: MAPPIT configuration: N-N; pair source set: Lit-BS-16
Protocol: as §1

dod = details: MAPPIT configuration: N-N; pair source set: screen_1
Protocol: as §1

eIF4E3 = details: MAPPIT configuration: N-N; pair source set: Curagen_high_conf
Protocol: as §1

14-3-3epsilon = details: pair source set: Lit-BM-16
Protocol: as §1

CG5174 = details: MAPPIT configuration: N-N; pair source set: Curagen_low_conf
Protocol: as §1

LamC = details: MAPPIT configuration: N-N; pair source set: DPIM
Protocol: as §1

mon2 = details: MAPPIT configuration: N-N; pair source set: Curagen_low_conf
Protocol: as §1

par-1 = details: pair source set: Lit-BM-16
Protocol: as §1

sol = details: MAPPIT configuration: N-N; pair source set: Curagen_low_conf
Protocol: as §1

tral = details: MAPPIT configuration: N-N; pair source set: Lit-BS-16
Protocol: as §1

hpo = details: MAPPIT configuration: N-N; pair source set: Lit-BM-16
Protocol: as §1

sd = details: MAPPIT configuration: N-C; pair source set: Lit-BM-16
Protocol: as §1

Measured: MAPPIT interaction score
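Further: HEK293T cells with Epo stimulation, STAT-responsive firefly luciferase reporter, fold induction versus unstimulated cells divided by the larger fold induction of two negative controls lacking either bait or prey.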

B1: mod (protein)
chain: MAQKKAVTVKGKKATNGEEKPLAKRVTKSTKVQEEETVVPQSPSKKSRKQPVKEVPQFSEEDESDVEEQNDEQPGDDSDFETEEAAGLIDDEAEEDEEYNSDDEEDDDDDELEPGEVSKSEGADEVDESDDDEEAPVEKPVSKKSEKANSEKSEENRGIPKVKVGKIPLGTPKNQIVFVTNLPNEYLHKDLVALFAKFGRLSALQRFTNLNGNKSVLIAFDTSTGAEAVLQAKPKALTLGDNVLSVSQPRNKEENNERTVVVGLIGPNITKDDLKTFFEKVAPVEAVTISSNRLMPRAFVRLASVDDIPKALKLHSTELFSRFITVRRISQESISRTSELTLVVENVGKHESYSSDALEKIFKKFGDVEEIDVVCSKAVLAFVTFKQSDAATKALAQLDGKTVNKFEWKLHRFERSTSGRAILVTNLTSDATEADLRKVFNDSGEIESIIMLGQKAVVKFKDDEGFCKSFLANESIVNNAPIFIEPNSLLKHRLLKKRLAIGQTRAPRKFQKDTKPNFGKKPFNKRPAQENGGKSFVKRARF
inactive: 128up -0.0936

B2: PAN3 (protein)
chain: MCSTYGLLSFEFSDTAAMDPIFFSPTNGIPSESKLATYMNRQNVATPSGYGLNNGFSLLNLDSPLNKKSQVTPQSPEFIPTRLGSTPNFYAPYHNAPMQLSNGLNGVNGLTAAAAAAAAAAAAAAAAVPSSTSSASSASVTISKTANGGASMLALQKTASIASVTIAQQQPQHPQKQQQHPPSVGGGAVSAASAPIAISGAPPNPAAAPFVSSMSAQTPLKGRGAMMRQESPTAAMISGAGPGEKSPPHGMTPHGASPIPSALPTSVHQENVGGTIYFYPTANAQNSQPVVNSMVVDGTHPALHGVSAVAPMSAGVPAAMMYTGHVYPGPSSNVVTMQPKTLLESAFFMPDEMRAEVLARNEISNLIMDAAEAAQHALPLEVENYHALYPLEPPAQPLHAKLTFPATTYRATHNTTGYKYCLRRIHGFRLQSTKCMTLVEMWKKLQHTNVVQLREVFTTKAFGDNSLVLVYDYHPGSQTLLAKYFTPAPETNGYTDPFQGEARPFSHKSNMQRTSNGPLLPEATIWSIIMQLTAGLKAIHHAGLACKVLDPTKIIVTGKRVRFSSCCISDITQFDPNASNPLALVNMHQQDDLTALGRLVLALACRCLQSVQRDNVQSSIDMVTRNYSTDLRNFIVYLFTTNNRRSVTDLMPMIGARFYTQLDALQSKIDMQEDELAKEMENGRLYRILVKLNSINERPDFNLDCTWSETGDRYMLKLFRDYLFHSVTEDGRPWLDHAHIVQCLNKLDAGSIERVQLMSRDEQSVLIVSYAELKNCLENAFSELMSSAAN
active: CycK 3.73 | dod 2.85 | eIF4E3 2.53
inactive: ATPCL; pair source set: Curagen_high_conf 0.129 | ATPCL; pair source set: Lit-BS-16 0.112 | Cka -0.663 | Dsp1; MAPPIT configuration: N-C 0.178 | Dsp1; MAPPIT configuration: N-N -0.667 | Fkbp12 1.71

B3: 14-3-3zeta (protein)
chain: MSTVDKEELVQKAKLAEQSERYDDMAQAMKSVTETGVELSNEERNLLSVAYKNVVGARRSSWRVISSIEQKTEASARKQQLAREYRERVEKELREICYEVLGLLDKYLIPKASNPESKVFYLKMKGDYYRYLAEVATGDARNTVVDDSQTAYQDAFDISKGKMQPTHPIRLGLALNFSVFYYEILNSPDKACQLAKQAFDDAIAELDTLNEDSYKDSTLIMQLLRDNLTLWTSDTQGDEAEPQEGGDN
active: 14-3-3epsilon; MAPPIT configuration: N-N 3.94
inactive: CG5174 0.738 | LamC 0.222 | mon2 0.305 | par-1; MAPPIT configuration: N-C -0.258 | par-1; MAPPIT configuration: N-N -0.148 | sol 1.59 | tral 0.0264

B4: yki (protein)
chain: MLTTMSASSNTNSLIEKEIDDEDMLSPIKSNNLVVRVNQDTDDNLQALFDSVLNPGDAKRPLQLPLRMRKLPNSFFTPPAPSHSRANSADSTYDAGSQSSINIGNKASIVQQPDGQSPIAAIPQLQIQPSPQHSRLAIHHSRARSSPASLQQNYNVRARSDAAAANNPNANPSSQQQPAGPTFPENSAQEFPSGAPASSAIDLDAMNTCMSQDIPMSMQTVHKKQRSYDVISPIQLNRQLGALPPGWEQAKTNDGQIYYLNHTTKSTQWEDPRIQYRQQQQILMAERIKQNDVLQTTKQTTTSTIANNLGPLPDGWEQAVTESGDLYFINHIDRTTSWNDPRMQSGLSVLDCPDNLVSSLQIEDNLCSNLFNDAQAIVNPPSSHKPDDLEWYKIN
inactive: 14-3-3epsilon; MAPPIT configuration: N-C 2.04 | 14-3-3epsilon; MAPPIT configuration: N-N 2.25 | hpo 0.208 | sd 0.32
